BCR signal inh: blocks chronic active B-cell receptor signaling; ABC-DLBCL IkBa-CBG/CBR reporter, luminescence ratio, 4 h; 0.05% of 340,000 active; Potency, µM (top dose mostly 46.1 µM), for the others: at the top dose activity change, negative = inhibition, actives largely listed as inhibitors; active = well fitted inhibition curve with a large enough effect in the signal ratio, with a control signal flat, not every such curve was filed as active; inconclusive = small, poorly fitted or top-dose-only effect, or effect the other way, or a change in a side signal; the % refers to the signal ratio;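 note: plate controls were basal doxycycline-induced cells for no effect and cells given 10 µM MG132 for full effect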
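Concentration-response series (up to 46 uM) were applied to TMD8 dual-reporter cells for 4 h at 37C with doxycycline. Green/red ratio, after filter-overlap correction, defined %Activity; red signal alone was normalised to basal cells and zero luminescence.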
FUS suppressor: rescues growth of FUS-expressing yeast; S. cerevisiae FUS-expressing, growth rescue, OD600, 24 h; Potency, µM (series often up to 76.6 µM), usual class: activators; 0.24% of 390,000 active; AID 1347120;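 note: plate controls were DMSO vehicle for no effect and reference control for full effect; nearly all actives have a fitted effect of over 55% in size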
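FUS-expressing yeast, raffinose-pregrown, induced in 2% galactose minimal medium at OD 0.005; compounds in a dilution series, 24hr at 30C. Growth restoration read as absorbance at 600 nm. CP55940 positive control, DMSO negative.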
aSyn rescue: inhibitors of alpha-synuclein toxicity in yeast | Yeast expressing alpha-synuclein, growth rescue, BacTiter-Glo, 24 h | AID 652106 | Potency, µM (highest dose often 46.1 µM), for inactives: at the top dose growth rescue (activation), most hits filed as activators | 0.14% of 370,000 active; note: % of control where 0% means no effect; nearly all actives have a fitted effect of over 65% in size
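Screening used galactose-induced yeast with toxic alpha-synuclein levels, exposed to compound for 24 hr at 30 deg C. Cell growth, read with BacTiter-Glo luminescence, gave the measured signal.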
uPA surface inh: inhibitors of cell surface uPA generation | cell surface uPA generation assay, qHTS | 0.31% of 330,000 active | Potency, µM (top dose mostly 38.3 µM), for inactives: top-dose activity change, negative = inhibition, usual class: inhibitors; active = well fitted inhibition curve with a large enough effect; inconclusive = small, poorly fitted or top-dose-only effect; inactive = no such curve, though single readings can be large or run the other way; tested in mouse RAW 264.7 cells; note: % is set by controls: 0 for no effect and ±100 for the full control effect; nearly all actives have a fitted effect of over 55% in size
Abeta rescue: compounds reversing amyloid beta toxicity in yeast; Potency, µM (titrated, usually from 46.1 µM), usual class: activators; 0.063% of 410,000 active; yeast expressing A-beta42, growth rescue, OD600, 48 h; response scale: 0% DMSO, 100% iron-clioquinol control; note: nearly all actives have a fitted effect of over 55% in size
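Growth rescue measured by 600 nm absorbance after 48 h yeast culture at 30 C with compound. Values normalized between DMSO and an equimolar ferric chloride plus clioquinol control.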
TDP-43 yeast inh: rescues yeast growth from TDP-43 toxicity; 1.8% of 410,000 active; TDP-43 expressing yeast growth rescue, BacTiter-Glo, 24 h; Potency, µM (series often up to 46.1 µM), for inactives: at the highest dose growth rescue (activation), actives largely listed as activators; note: % of control where 0% means no effect; nearly all actives have a fitted effect of over 50% in size
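Yeast cells expressing TDP-43 under galactose induction are exposed to compounds for 24 hr at 30 deg C. BacTiter-Glo luminescence measures growth, so protective compounds score as activators.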
An asterisk follows results filed as active; i = inactive; ? = inconclusive; . = not tested or not shown; [ ] = dose if it differs, or a comment. Sampled rows, rich in hits. Any-hit rate of the full collection: about 2.3%. Unless noted, calls come from the whole dose curve; as a rule, active = well fitted curve in the direction sought with a large enough effect; inconclusive = small, poorly fitted or top-dose-only effect, or another doubt; inactive = no such curve, though single readings can be large; an effect the other way counts as inactive or inconclusive. Potency is the fitted concentration of half-maximal effect.

SMILES | BCR signal inh | FUS suppressor | aSyn rescue | uPA surface inh | Abeta rescue | TDP-43 yeast inh
COc1ccc(-c2noc(-c3cc(C(C)C)[nH]n3)n2)cc1 | . | i | . | . | ? | 20µM*
O=C(Nc1nnc(C2=COCCO2)o1)c1cccc([N+](=O)[O-])c1 | ? | i | -2% | 4% | i | 9%
Nc1nc(SCc2ccccc2)ns1 | ? | i | 0% | 1% | i | 30%
COc1ccc(C(=O)NC2CCCc3ccccc32)c(OC)c1OC (stereo unspecified) | -3% | i | 13% | 4% | i | ?
Cc1ccc(N2C(=O)C(c3c(C)[nH]n(-c4ccccc4)c3=O)(C(F)(F)F)C3=C2CC(C)(C)CC3=O)cc1 (stereo unspecified) | -1% | i | -11% | 5% | i | 21%
CCCNC(=O)N(C)C[C@H]1Oc2cc(Br)ccc2S(=O)(=O)N([C@@H](C)CO)C[C@@H]1C | . | i | 1% | . | i | 21%
COc1cc(NC(=O)CC2C(=O)OCCN2Cc2ccccc2)cc(OC)c1 (stereo unspecified) | . | i | . | . | i | 25µM*
CC(=O)NNC(=S)NC(=O)C(c1ccccc1)c1ccccc1 | -16% | i | 29% | ? | ? | 25µM*
Cc1ccc(C(=O)O/N=C(\N)c2ccc(Br)cc2)cc1 | ? | . | -24% | -1% | i | 4µM*
O=C(c1ccc2c(c1)OCO2)N1CCN(c2cccc(C(F)(F)F)c2)CC1 | -20% | i | 0% | . | i | 22%
Cc1ccc(-c2csc3ncnc(-n4nnc5ccccc54)c23)cc1C | 0% | i | 2% | 1% | i | 14%
Cc1nc2ccc(C(=O)N3CCN(c4ccccc4)CC3)cn2c1N(C)C(=O)CCc1ccccc1 | . | i | -4% | . | i | 19%
O=C(NC(=S)NNC(=O)c1cnccn1)c1ccc(F)cc1 | ? | i | 11µM* | ? | i | -7%
Cn1c(C(=O)NN)cc2cc(Oc3ccccc3)ccc21 | -1% | i | -1% | 2% | i | 0%
Nc1nc(Cl)nc2c1ncn2[C@@H]1O[C@H](COP(=O)(O)OP(=O)(O)OP(=O)(O)O)[C@@H](O)[C@H]1O | . | . | 21µM* | . | . | .
COc1ccc(NC(=O)C2Cc3c(-c4ccccc4Oc4ccccc4)ccnc3O2)cc1 (stereo unspecified) | . | i | 7% | . | i | 25µM*
CCc1ccc(-c2csc(NC(=O)C3=COCCO3)n2)cc1 | -1% | i | 7%[1.84 µM] | 8% | i | 18µM*
Cc1cc(NC(=O)c2ccccc2F)n(-c2nc3ccccc3[nH]2)n1 | 6% | i | -7% | -4% | i | 10%
CC(=O)c1ccc(NC(=O)c2nc(-c3ccccc3)n(-c3ccc(Cl)cc3)n2)cc1 | . | i | . | . | i | 7.9µM*
CCc1ccc(NC(=O)C2=CC=CN3CCS(=O)(=O)N=C23)cc1 | ? | i | -8% | -17% | i | 2%
COc1cccc(NC(=O)N2CCN(c3nc(-c4cccc(OC)c4)cs3)CC2)c1 | ? | ? | -12% | -25% | i | ?
Cc1cc(SCC2=NNC(=O)C2)c(Cl)cc1Cl | 12% | 35µM* | 6% | 0% | i | ?
CCOC(=O)c1c(NC(=O)COC(=O)c2ccc(NC(=O)CC#N)cc2)sc(C(=O)NC)c1C | 0% | i | -3% | 12% | i | 20%
Cc1cnc(NC(=O)CCc2ccccc2)s1 | ? | i | -7% | 10µM* | i | 2%
CC(=O)C1=CN(CC2CCCCC2)CCC1=O | . | i | 0% | 10% | i | 10%
SMILES | BCR signal inh | FUS suppressor | aSyn rescue | uPA surface inh | Abeta rescue | TDP-43 yeast inh
CCCCCn1cc2c(c1-c1ccccc1Br)c(=O)n(C)c(=O)n2C | . | i | . | . | i | 18µM*
Cc1c(CN2CCCC(C(=O)Nc3cccc(-n4cccn4)c3)C2)cnn1C (stereo unspecified) | 2% | i | 1% | 7.9µM* | i | 9%
COc1cc(O)cc(O)c1C(=O)/C=C/c1ccccc1 | ? | i | 12% | ? | i | 12%
O=C(NCCc1ccccc1Cl)c1sc2ncccc2c1-n1cccc1 | . | ? | . | . | i | 18µM*
CN(c1ccccc1)c1nc2ccsc2c(=O)s1 | 8% | i | 0% | 1% | i | 14µM*
O=C(Nc1cccc(S(=O)(=O)N2CCCCC2)c1)[C@@H]1CCCN1S(=O)(=O)c1ccccc1C(F)(F)F | . | 25µM* | 0% | ? | i | -22%
CCOC(=O)c1ccc(NC(=O)CCS(=O)(=O)c2cccc3nonc23)cc1 | 9% | i | 1% | -2% | i | 6%
CCOC(=O)N/N=C/c1ccc(C)o1 | 2% | i | 1% | . | i | -9%
COCCNC(=O)c1ccc(CSCc2cccc(Cl)c2)o1 | 1% | i | -10% | 10% | i | ?
C=CCn1c(SCc2ccc(C#N)cc2)nnc1-c1cccc(Cl)c1 | 3% | i | 6% | 3% | i | 14µM*
Cn1cnnc1SCC(=O)Nc1sc2c(c1C(N)=O)CCC2 | 2% | 7.1µM* | 2% | 4% | i | 0%
COc1ccc(OC)c(Nc2c3c(nc4ccccc24)CCC3)c1 | 16µM* | i | -2% | -19% | i | -14%
CC(=O)N(C)c1cccc([N+](=O)[O-])c1 | 1% | i | 0% | 2% | i | 5%
C/C(=N\Nc1cc(C)nc(-c2ccccc2O)n1)c1ccccc1 | ? | i | -14% | -5% | i | 10µM*
C=CCN(CC=C)C(=S)NC(=O)c1ccc(OC)cc1 | ? | i | -10% | . | i | 26%
CCOc1ccc(Nc2ncnc3onc(-c4ccc(Cl)cc4)c23)cc1 | . | i | . | . | i | 22µM*
Cc1ccc(C(=O)/C=C/C(=O)O)cc1 | ? | i | 3.2µM* | ? | i | -71%
CC(=O)n1cc(N(C(=O)CCl)c2ccc(C)cc2)c2ccccc21 | ? | i | 14% | -17% | i | -13%[1.82 µM]
O=c1oc2ccccc2c2[nH]ccc12 | ? | i | 7% | -5% | i | -19%
Cc1cc2nnc(SCc3ccc(F)cc3)n2c2ccccc12 | . | i | 24% | . | i | 35µM*
C=CCN1C(=O)c2ccc(C(=O)NCC(c3ccccc3)N(C)C)cc2C1=O (stereo unspecified) | 4% | i | -24% | 4% | i | -3%
Cc1cccc(C2C=C(c3ccc(F)cc3)Nc3nc4ccccc4n32)c1 (stereo unspecified) | ? | i | . | . | i | 32µM*
C=CCN1C(=O)C(C)(C)N(C(C)=O)c2ccccc21 | -2% | i | -3% | -11% | i | -6%

Screening data as filed in PubChem.
